Vaccinia Venus: qHTS for Stage-Specific Inhibitors of Vaccinia Orthopoxvirus: Venus Reporter Primary qHTS. Vaccinia virus Venus reporter expression, fluorescence. 330,000 tested, 0.46% active. Potency, µM (doses to about 36.5 µM), for inactives: at the top dose activity change, negative = inhibition, most hits filed as inhibitors; calls by dose curve; tested in A549 cells; further: nearly all actives have a fitted effect of over 30% in size
MARV entry inh: qHTS for inhibitors of binding or entry into cells for Marburg Virus; Marburg virus pseudotyped entry inhibition, cell reporter; Potency, µM (doses to about 37.8 µM), without a hit: top-dose activity change, negative = inhibition, usual class: inhibitors; 300,000 tested, 1.8% active; calls by dose curve; tested in HEK293 cells
HCV inh: qHTS Assay for Inhibitors of Hepatitis C Virus (HCV); Huh7.5.1 HCVcc-Cre infection, luciferase reporter, 44 h; Potency, µM (highest dose often 41.8 µM), without a hit: top-dose activity change, negative = inhibition, most hits filed as inhibitors; 340,000 tested, 3.4% active; AID 651820, 2012; active means well fitted inhibition curve with a large enough effect; inconclusive means small, poorly fitted or top-dose-only effect, or another doubt; inactive means no such curve, though single readings can be large or run the other way
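Reporter virus HCVcc-Cre (~0.5 moi) infects cells exposed to compound; seeding density 1,000 cells/well with 4 h settling beforehand. Luminescence, 15 sec read, taken 44 h post-infection following a 15 min RT substrate incubation.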
VACV mCherry inh: qHTS for Stage-Specific Inhibitors of Vaccinia Orthopoxvirus: mCherry Reporter Primary qHTS; Vaccinia virus mCherry reporter infection, fluorescence; Potency, µM (series often up to 36.5 µM), for inactives: at the top dose activity change, negative = inhibition, most hits filed as inhibitors; 310,000 tested, 0.63% active; AID 720579, 2013; calls by dose curve; tested in A549 cells; further: nearly all actives have a fitted effect of over 35% in size
LASV entry inh: qHTS for Inhibitors of binding or entry into cells for Lassa Virus. 300,000 tested, 1.2% active. Lassa virus pseudotype entry inhibition, cell reporter. AID 540256, 2011. Potency, µM (top dose mostly 37.9 µM), without a hit: at the top dose activity change, negative = inhibition, most hits filed as inhibitors; calls by dose curve; tested in HEK293 cells; further: nearly all actives have a fitted effect of over 50% in size
FMDV antiviral: High Throughput Screening for Foot and Mouth Disease Virus Antivirals; FMDV antiviral cell-based qHTS; Potency, µM (series often up to 57.9 µM), for inactives: at the top dose activity change, negative = inhibition, usual class: inhibitors; 410,000 tested, 1.2% active; AID 1159524, 2015; calls by dose curve; tested in HEK293T cells; further: read-out not given here; nearly all actives have a fitted effect of over 45% in size
Numbers without * were called inactive; i = inactive; ? = inconclusive; . = no result given; ! = not active in a repeat; [ ] = another dose, or the depositor's remark. Compounds with a hit are over-represented: about 5.3% of the library has one in this group of screens. On the % scale 0 is the no-effect control and ±100 the full control effect; potency means the concentration at half of the fitted maximal effect.

SMILES	Vaccinia Venus	MARV entry inh	HCV inh	VACV mCherry inh	LASV entry inh	FMDV antiviral
O=C(Nc1ccncc1)c1cccc(S(=O)(=O)N2CCOCC2)c1	-9%	-6%	-24%	-18%	14%	-18%
Cn1ncc2c(O/N=C(\N)c3ccc(C(C)(C)C)cc3)ncnc21	-12%[7.34 µM]	?	5.6µM*	i[7.34 µM]	?	14µM*
CC(C)(C)OC(=O)NCc1ccc(CNC(=O)c2nc[nH]c2C(=O)N2CCN(C(=O)OC(C)(C)C)CC2)cc1	-23%	.	?	i	.	20µM*
COc1ccc(C2(O)CC3CCC(C2)N3c2cc(C)nc(-c3ccccc3)n2)cc1 (centres undefined)	-30%	12µM*	?	-12%	2%	?
O=C(Nc1cccc(S(=O)(=O)N2CCCCC2)c1)C1CC(=O)N(c2ccc3c(c2)OCCO3)C1 (centres undefined)	.	.	13µM*	.	.	?
CCCCCCSc1ccc(-c2nc3ccc(C)cn3c2NCc2ccccc2)cc1OC	-20%	.	-8%	?	.	-1%
CC(C)N1C(=O)S/C(=C/c2ccc(Sc3nc4ccccc4[nH]3)o2)C1=O	?	?	10µM*	?	?	11µM*
C[C@H](NC(=O)c1[nH]cnc1C(=O)Nc1ccon1)c1ccccc1	-23%	.	1.4µM*	-25%	.	-18%
COc1cccc(Nc2nc(-c3sc(NC(=O)CC(C)C)nc3C)cs2)c1	?	.	-3%	?	.	-24%
COc1ccc(NC(=O)CN2C(=O)C(c3ccccc3)=NC23CCC(C)CC3)cc1Cl (centres undefined)	-19%	20µM*	.	-16%	-22%[46.1 µM]	-19%
Cc1ccc(Cl)cc1-n1ncc2c(N3CCN(Cc4ccccc4)CC3)ncnc21	-23%	.	.	?	6%[46.1 µM]	3.2µM*
CCN(CC)CCCNC(=S)N1CCN(c2nc(-c3ccccc3)cs2)CC1	?	?	7.9µM*	-23%	-15%[46.1 µM]	-25%
COc1ncc2nc(-c3ccccc3)c(=O)n(C)c2n1	.	.	.	.	.	5%
CCc1nnc(N/N=C/c2ccc(N3CCC(C)CC3)c([N+](=O)[O-])c2)n1N	?	?	?	10µM*	?	2%
CCn1c2ccccc2c2cc(/C=N/NC(=O)c3ccccc3)ccc21	.	12µM*	?	.	?	-17%
COc1ccc2c(c1)[C@]1(C)CCC(=O)C[C@H]1CC2	-6%	.	.	-6%	.	-6%
N[C@@H](Cc1ccc(O)c(O)c1)C(=O)O	-11%	16µM*!	?	-12%	?	14%
CC(=O)c1c(C)[nH]c(C(=O)OCC(=O)Nc2ccccc2Cl)c1C	-27%	?	?	?	-26%	18µM*
CCC1CN(CC(=O)NC(C)c2c(C)nn(C)c2C)Cc2cc(OC)ccc2O1 (centres undefined)	3%	.	.	-7%	.	3%
CN(CC(=O)Nc1ccccc1-c1ccccc1)Cc1ccccc1Cl	-6%	11µM*	-28%	-1%	-8%	-23%
CCCCN(C)c1nc2c(S(=O)(=O)c3ccc(CC)cc3)nnn2c2ccc(Cl)cc12	-11%	?	.	i	.	-7%
COc1ccc(/C=N/NC(=O)c2cccnc2)cc1CN1CCCc2ccccc21	-3%	-10%[46.1 µM]	-17%	-4%	-3%	?
C=CCN=C1N[C@@H](c2ccccc2)[C@H](C(=O)OC)[C@@H](C)N1CC	.	-25%[14.2 µM]	.	.	.	.
CCc1cccc2sc(N3CCN(C(=O)c4ccc([N+](=O)[O-])o4)CC3)nc12	?	5µM*	?	?	?	?
CC1(C)Cc2c(ccc3ccccc23)C(c2cc3ccccc3oc2=O)=N1	.	5.8µM*	?	.	13µM*	-11%
SMILES	Vaccinia Venus	MARV entry inh	HCV inh	VACV mCherry inh	LASV entry inh	FMDV antiviral
O=C(Cc1cccs1)N[C@@H]1C(=O)N2C(C(=O)[O-])=C(C[n+]3ccccc3)CS[C@H]12	-7%	.	.	-13%	.	-6%
Cn1ccc2c(-c3ccc(F)cc3F)cc3c(c21)C1CCC3O1 (centres undefined)	.	.	.	.	1%[46.1 µM]	.
Cc1nc2ccc(NC(=O)c3cc([N+](=O)[O-])cc([N+](=O)[O-])c3Cl)cc2s1	-16%	?	25µM*	-6%	4%	?
CCOc1ccc(S(=O)(=O)N(C)c2ccc(OCC(=O)NCc3ccc(C(=O)OC)cc3)cc2)cc1	4%	2%[46.1 µM]	-29%	-23%	3.2µM*	0%
Cc1cc(C)nc(S/C=C/C(=O)c2ccccc2F)n1	-12%	?	?	i	?	8.9µM*
Cc1ccc(C)c(NC(=O)c2nc(S(C)(=O)=O)ncc2N(Cc2ccc(C(C)(C)C)cc2)Cc2ccco2)c1	-5%	?	.	-12%	-23%[46.1 µM]	-24%
COc1cccc(CSc2nc3n(n2)C(CC(C)C)C(C(=O)Nc2ccccc2C)=C(C)N3)c1 (centres undefined)	7%	.	.	1%	-11%[46.1 µM]	0%
CCN(CC)CCn1c(=N)n(CC(=O)c2ccc(C)cc2)c2ccccc21	.	.	?	.	.	6%
Cc1cccc(OCCCCn2nnc3sc4c(c3c2=O)CCC(C)C4)c1 (centres undefined)	9%	14%[46.1 µM]	.	4%	?	?
Cn1c(-n2cccc2)c(-c2c(-c3ccccc3)[nH]c3c2c(=O)[nH]c(=O)n3C)c(=O)[nH]c1=O	-9%	9%[46.1 µM]	.	-13%	5%[46.1 µM]	4%
CC1CCN(c2nc(-c3cccnc3)nc3scc(-c4ccccc4)c23)CC1	.	.	22µM*	.	.	-4%
CC1CCc2sc(C(=O)NCc3ccc(F)cc3)cc2C1 (centres undefined)	.	-6%	11%	.	5%	38%
CC1(C(=O)Nc2ccc3[nH]ncc3c2)CCN1C(=O)Cc1ccc(-c2ccccc2)cc1 (centres undefined)	-24%	.	.	-21%	.	40µM*
N/C(=N\OC(=O)c1cccc(F)c1)c1ccccn1	.	.	7%	.	.	55%
CC(C)N(C(=O)[C@H]1CC(CC(=O)NCCCN(C)C)C(=O)N2CCc3c([nH]c4ccccc34)[C@]12C)C(C)C (some centres undefined)	-17%	.	-13%	0%	.	-23%
O=C(CCCN1C(=O)NC2(CCCC2)C1=O)Nc1ccc(F)cc1	-8%	5%	-34%	-15%	-21%	-2%
CC(C)c1ccc(NC(=O)C2CCC(CNS(=O)(=O)c3ccc4c(c3)CCCC(=O)N4)CC2)cc1 (centres undefined)	?	.	.	?	?	25µM*
CC1CCCN(CCOCCOc2ccc(Cl)cc2Br)C1 (centres undefined)	.	4.6µM*	-29%	.	?	-57%
Cc1ccccc1NC(=S)N(Cc1ccccn1)Cc1ccccc1Cl	-7%	?	-22%	-14%	?	28%
C[C@@H]1CN(Cc2ccc3c(c2)CN(Cc2cccn2-c2ccc(Cl)cn2)CCO3)C[C@H](C)O1	2%	.	.	-16%	.	1%

Source: PubChem BioAssay (National Center for Advancing Translational Sciences (NCATS))
